FEN1 inh: qHTS Assay for the Inhibitors of Human Flap endonuclease 1 (FEN1); P39748; Recombinant FEN1 flap cleavage, fluorescence, 15 min; Potency, µM (top dose mostly 114 µM), inactives show at the top dose activity change, negative = inhibition, hits mostly inhibitors; 390,000 compounds, 0.35% hits; note: potency is the fitted concentration of half-maximal effect; % is set by controls: 0 for no effect and ±100 for the full control effect; nearly all actives have a fitted effect of over 65% in size
Target sequence (P39748 whole entry, looked up): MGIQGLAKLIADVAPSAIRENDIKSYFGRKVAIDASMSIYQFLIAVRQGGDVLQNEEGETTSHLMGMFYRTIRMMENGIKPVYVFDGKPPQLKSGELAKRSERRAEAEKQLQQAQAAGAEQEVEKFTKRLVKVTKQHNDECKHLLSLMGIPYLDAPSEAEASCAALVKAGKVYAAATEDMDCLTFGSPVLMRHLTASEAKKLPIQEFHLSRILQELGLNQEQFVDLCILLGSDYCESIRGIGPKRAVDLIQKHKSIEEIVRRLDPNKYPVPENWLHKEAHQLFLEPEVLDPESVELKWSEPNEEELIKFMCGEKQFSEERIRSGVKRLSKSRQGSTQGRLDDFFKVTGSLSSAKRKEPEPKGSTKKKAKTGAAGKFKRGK
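In this screen, 50 nM flap DNA substrate was added to 10 nM FEN1 pretreated with compound for 15 min at room temperature; cleavage was followed with reads at 0 and 15 min, and Hill fitting gave concentration–response parameters.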
Pol beta inh-1: qHTS Assay for Inhibitors of DNA Polymerase Beta. P06746. Pol beta primer extension/strand displacement, fluorescence kinetic. Potency, µM (series often up to 114 µM), for the others: top-dose activity change, negative = inhibition, most hits filed as inhibitors. 340,000 compounds, 1.3% hits; note: potency is the fitted concentration of half-maximal effect; % is set by controls: 0 for no effect and ±100 for the full control effect
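Values derive from four-parameter Hill fits of normalized kinetic data: reads at 0 and 10 min following addition of 50 nM substrate to 10 nM Pol beta preincubated 15 min with compound.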
Pol eta inh-1: qHTS for Inhibitors of Polymerase Eta; Potency, µM (doses to about 114 µM), without a hit: top-dose activity change, negative = inhibition, hits mostly inhibitors; 390,000 compounds, 1.2% hits; recombinant Pol eta, fluorescent DNA replication assay; DNA polymerase eta (Homo sapiens), Q9Y253; note: potency is the fitted concentration of half-maximal effect; % is set by controls: 0 for no effect and ±100 for the full control effect
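Pol eta (10 nM) was preincubated with compounds for 15 min at room temperature, after which fluorescent replication substrate (50 nM final) was added to start the reaction. Fluorescence was read kinetically at 0 and 10 min.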
PGK inhibitor: qHTS Assay to Find Inhibitors of Phosphoglycerate Kinase; Phosphoglycerate kinase, glycosomal (Trypanosoma brucei brucei), P07378; 380,000 compounds, 0.043% hits; PGK/GAPDH coupled, Kinase-Glo luminescence, 60 min; Potency, µM (doses to about 57.5 µM), for inactives: at the highest dose activity change, negative = inhibition, actives largely listed as inhibitors; note: potency is the fitted concentration of half-maximal effect; % is set by controls: 0 for no effect and ±100 for the full control effect; nearly all actives have a fitted effect of over 60% in size
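Recombinant glycosomal PGK reaction used 1,3-bisphosphoglycerate generated in-well by GAPDH (100nM final) in 100mM TEA pH 7.6, 5mM MgCl2, 0.01% Tween-20. After 60 minutes at room temperature, ATP was read by Kinase-Glo Plus luminescence end-point.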
POLI inh: qHTS for Inhibitors of Polymerase Iota. DNA polymerase iota (Homo sapiens), Q9UNA4. Pol iota fluorescent replication assay, 10 min. Potency, µM (highest dose often 115 µM), inactives show top-dose activity, negative = inhibition, most hits filed as inhibitors. 390,000 compounds, 1% hits. AID 588590, 2011; note: potency is the fitted concentration of half-maximal effect
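Fluorescent replication assay read twice, at 0 min and 10 min after adding 50 nM (final) substrate. Enzyme (10 nM) and compounds were first incubated 15 min at room temperature; enzyme-free buffer wells were negative controls.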
Pol kappa inh-1: qHTS for Inhibitors of Polymerase Kappa. purified Pol kappa, fluorescent DNA synthesis assay, 10 min. 400,000 compounds, 0.53% hits. DNA polymerase kappa (Homo sapiens), Q9UBT6. Potency, µM (series often up to 107 µM), for inactives: top-dose activity, negative = inhibition, usual class: inhibitors; note: potency is the fitted concentration of half-maximal effect; % is set by controls: 0 for no effect and ±100 for the full control effect
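Kinetic fluorescence screen: compound preincubated 15 min RT with 10 nM enzyme; 50 nM substrate (final) initiates; reads at 0/10 min.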
Pol beta inh-2: Inhibitors of DNA Polymerase Beta: Hit validation; 250 compounds, 87% hits; shares compounds with Pol beta inh-1; Potency, µM, most hits filed as inhibitors; Pol beta primer extension/strand displacement, fluorescence kinetic; calls by dose curve; note: potency is the fitted concentration of half-maximal effect
Klenow inh: Inhibitors of DNA Polymerase Beta: Hit Validation in Klenow Fragment Assay; Klenow exo- polymerase counter-screen, fluorescent DNA substrate; activity change, negative = inhibition, % at 57.1 µM; shares compounds with Pol beta inh-1; 250 tested, under 10 active
HIV RT inh: Inhibitors of DNA Polymerase Beta: Hit Validation in HIV-RT Assay; AID 540301, 2011; HIV-1 RT polymerase activity, counter-screen; shares compounds with Pol beta inh-1; 250 tested, under 10 active; activity % (negative = inhibition, positive = activation), % at 57.1 µM
POLB inh gel: Inhibitors of DNA Polymerase Beta: Hit Validation in Radiolabeled Extension Assay | radiolabeled primer extension gel assay, phosphorimager | 110 compounds, 91% hits | inhibition, % at 10 µM | shares compounds with Pol beta inh-1;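 active = inhibition at 10 µM of 30% or more; inconclusive = no clear call, values can overlap the other calls; inactive = inhibition at 10 µM under 30%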
Pol iota confirm: qHTS for Inhibitors of Polymerase Iota: Confirmatory Assay for Cherry-picked Compounds; shares compounds with Pol kappa inh-1; Pol iota primer extension, TAMRA/BHQ fluorescence; Potency, µM, most hits filed as inhibitors; 1,500 compounds, 77% hits; note: potency is the fitted concentration of half-maximal effect
Pol kappa inh-2: qHTS for Inhibitors of Polymerase Kappa: Confirmatory Assay for Cherry-picked Compounds; shares compounds with Pol eta inh-1; purified Pol-kappa, fluorescent strand-displacement substrate; Potency, µM, usual class: inhibitors; 920 compounds, 76% hits; note: potency is the fitted concentration of half-maximal effect
Pol eta inh-2: qHTS for Inhibitors of Polymerase Eta: Confirmatory Assay for Cherry-picked Compounds; shares compounds with Pol eta inh-1; Pol eta primer extension, TAMRA/BHQ fluorescence, 10 min; Potency, µM, actives largely listed as inhibitors; 2,600 compounds, 64% hits; AID 720502, 2013; note: potency is the fitted concentration of half-maximal effect
Starred values were filed as active, the others as inactive; [ ] = dose if it differs, or a comment. Compounds with a hit are over-represented: about 2.4% of the library has one in this group of screens. Unless noted, calls come from the whole dose curve; as a rule, active = well fitted curve in the direction sought with a large enough effect; inconclusive = small, poorly fitted or top-dose-only effect, or another doubt; inactive = no such curve, though single readings can be large; an effect the other way counts as inactive or inconclusive.

What do the screens show for `O=c1cc(CSc2nnnn2-c2ccccc2)nc2sccn12`?
FEN1 inh: 1%; Pol beta inh-1: -16%; Pol eta inh-1: -2%; PGK inhibitor: -4%; POLI inh: inconclusive; Pol kappa inh-1: -23%

How did CCOC(=O)c1cnc(-n2[nH]c(C)cc2=O)[nH]c1=O do in these assays?
FEN1 inh: -23%; Pol beta inh-1: 3.2µM*; Pol eta inh-1: inconclusive; PGK inhibitor: -17%; POLI inh: 0.89µM*; Pol kappa inh-1: 8.9µM*; Pol beta inh-2: 32*; Klenow inh: -30; HIV RT inh: 8; POLB inh gel: 89*; Pol iota confirm: 27*; Pol eta inh-2: 11*

What do the screens show for `CC(C)CN(CC(C)C)c1ccc(/C=C/c2nc3ccccc3s2)cc1`?
FEN1 inh: -10%; POLI inh: inconclusive; Pol kappa inh-1: -6%

How did Cc1ccc(C(=O)Nc2ccc(F)cc2)o1 do in these assays?
FEN1 inh: 3%; Pol beta inh-1: inconclusive; Pol eta inh-1: -13%; PGK inhibitor: -4%; POLI inh: -1%; Pol kappa inh-1: -14%

Results for COc1ccccc1CNC(=O)C(=O)NCC(c1cccs1)S(=O)(=O)c1ccc(F)cc1 (stereo unspecified) ?
FEN1 inh: 4%; Pol beta inh-1: -1%; Pol eta inh-1: -18%; PGK inhibitor: -1%; POLI inh: -5%; Pol kappa inh-1: 2%[60.1 µM]

What do the screens show for `COc1ccc(NC(=O)c2c(NC(=O)C(F)(F)F)sc3c2CCCCC3)cc1`?
FEN1 inh: -6%; Pol beta inh-1: inconclusive; Pol eta inh-1: -21%; PGK inhibitor: -1%; POLI inh: inconclusive; Pol kappa inh-1: -28%

What do the screens show for `O=C(N/N=C/c1ccco1)c1cccc(N2Cc3ccccc3C2)c1`?
FEN1 inh: inconclusive; Pol beta inh-1: 13µM*; Pol eta inh-1: 7.9µM*; PGK inhibitor: -2%; POLI inh: 10µM*; Pol kappa inh-1: 35µM*; Pol beta inh-2: 16*; Klenow inh: -14; HIV RT inh: 20; Pol iota confirm: 42*; Pol kappa inh-2: 17*; Pol eta inh-2: 43*

What do the screens show for `CN(CC(=O)NC(=O)NCc1ccco1)Cc1nc2ccccc2c(=O)[nH]1`?
FEN1 inh: -20%; Pol beta inh-1: 20µM*; Pol eta inh-1: inconclusive; PGK inhibitor: -16%; POLI inh: 25µM*; Pol kappa inh-1: inconclusive; Pol beta inh-2: 35*; Klenow inh: -26; HIV RT inh: 37; POLB inh gel: 83*; Pol iota confirm: 60*; Pol eta inh-2: inconclusive

How did COc1ccc(CN(CCC(c2ccccc2)c2ccco2)C(=O)c2ccco2)cc1 (stereo unspecified) do in these assays?
FEN1 inh: -9%; Pol beta inh-1: 20µM*; Pol eta inh-1: 79µM*; PGK inhibitor: -3%; POLI inh: 50µM*; Pol kappa inh-1: -41%; Pol beta inh-2: 32*; Klenow inh: -19; HIV RT inh: 4; POLB inh gel: 100*; Pol eta inh-2: inconclusive

How did CN(C)c1ccc(/C=C2\C=Cc3ccccc32)cc1[N+](=O)[O-] do in these assays?
FEN1 inh: -15%; POLI inh: 11%; Pol kappa inh-1: -20%

Results for COc1ccc(NC(=O)Cn2ncc(Cl)c(Cl)c2=O)cc1S(=O)(=O)N1CCOCC1 ?
FEN1 inh: -19%; Pol beta inh-1: 10µM*; Pol eta inh-1: 7.1µM*; PGK inhibitor: -18%; POLI inh: 20µM*; Pol kappa inh-1: 45µM*; Pol beta inh-2: 32*; Klenow inh: -6; HIV RT inh: inconclusive; POLB inh gel: 98*; Pol iota confirm: 67*; Pol eta inh-2: 76*

What do the screens show for `c1ccc(-c2nc(SCC3CCCCO3)n[nH]2)cc1` (stereo unspecified)?
FEN1 inh: -8%; POLI inh: -9%; Pol kappa inh-1: -10%
